Source: PubChem BioAssay (several laboratories)
Most compounds without a hit are left out; they make up all but 2.6% or so of the library.
EBV LMP1 NFkB: reduces LMP1-driven NF-kappaB luciferase signal; LMP1-induced NF-kappaB luciferase reporter cells, luminescence; inhibition, % at 12.5 µM; 0.69% of 350,000 active; in the data active = inhibition above about 41%
aDG glyco act: increases alpha dystroglycan glycosylation | Pro5-aDG cells, alpha-DG glycosylation AlphaScreen (IIH6); 0% Pro5, 100% B10-LARGE cell signal | activation, % at 10 µM | 0.22% of 360,000 active | AID 624168;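 active = activation of at least 8% versus controls, or a plate z-score of at least 8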;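 also: Pro5 are CHO cells carrying HIG-tagged alpha-DG that lacks glycosylation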
TROY NFkB inh: TROY signaling inhibition. 0.98% of 360,000 active. Q293 LMP1-TROYcd NF-kB luciferase reporter, 4 h. inhibition, % at 10 µM. AID 1347056;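 active = compounds whose plate-normalised and pattern-corrected inhibition of the luciferase reporter signal at the single screening dose is 50% or more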
TWEAK Fn14 block: TWEAK-Fn14 signaling inhibition; TWEAK-stimulated Fn14 reporter cells, luciferase luminescence, 8 h; inhibition, % at 10 µM; 2% of 360,000 active; AID 1159606; in the data active = inhibition above about 50%
HSP90 refold inh: blocks HSP90-mediated luciferase refolding in reticulocyte lysate; Rabbit reticulocyte lysate, luciferase refolding luminescence, 3 h; inhibition, % at 5.6 µM; 0.91% of 290,000 active; AID 1789;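 active = inhibition above the screen-wide mean plus 3 SD, computed separately per campaign, cut at about 16% in these data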;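 also: inhibitors lower the luminescence because luciferase stays unfolded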
LGR2 antag: blocks bursicon-induced cAMP signaling via Drosophila LGR2; HEK293 LGR2, CRE-luciferase, bursicon-stimulated, 4 h; inhibition, % at 9.99 µM; 0.35% of 380,000 active; AID 720647;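 active = drop in luminescence signal, shown as inhibition above about 50% in the replicate tests, limit read from the data, passing the limit was not always enough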;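 also: agonist challenge used bursicon conditioned medium at about half maximal strength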
Numbers stand for hits; – = inactive; · = no result given.

SMILES	EBV LMP1 NFkB	aDG glyco act	TROY NFkB inh	TWEAK Fn14 block	HSP90 refold inh	LGR2 antag
O=C(C[C@H]1CC[C@@H]2[C@H](COC[C@@H](O)CN2Cc2ccc3c(c2)OCO3)O1)N1CCCCC1	·	·	·	·	·	–
C[C@@H]1CCCCO[C@H](CN(C)S(C)(=O)=O)[C@@H](C)CN([C@@H](C)CO)C(=O)c2cc(NC(=O)Nc3cccc4ccccc34)ccc2O1	·	·	·	·	·	–
CN(C)c1cccc2c(S(=O)(=O)Nc3ccccn3)cccc12	–	–	62	84	–	·
Cc1c(C(=O)NN)nn(-c2ccc(Cl)cc2)c(=O)c1C#N	–	–	55	65	–	–
CCN1CCN(Cc2ccc(NC(=O)c3cc(NC(=O)c4cnnc5ccccc45)cc(OC)c3)cc2C(F)(F)F)CC1	–	–	–	–	·	–
C[C@@H]1CN([C@H](C)CO)S(=O)(=O)c2ccc(-c3ccc(F)cc3)cc2O[C@@H]1CN(C)C(=O)C1CCCCC1	·	·	·	·	·	–
C=C1C(C(=O)N2CCOCC2)C1C(=O)N1CCOCC1 (stereo not drawn)	–	–	57	78	–	–
N#C[C@@H]1[C@H](c2ccc(C#CC3CCCCC3)cc2)[C@@H](CO)N1C(=O)c1cccc(F)c1	·	·	·	·	·	65
COc1ccc(/C=N/Nc2nc3ccccc3o2)cc1O	–	–	–	72	–	·
CNC1(C)[C@H]2CC[C@H](C2)C1(C)C (stereo partly drawn)	81	–	–	–	·	–
CC(C)C[C@H]1CNC(=S)N1CC1CCCN1C[C@H](Cc1ccccc1)N1C[C@H](Cc2ccc(O)cc2)N(CC2CCCCCC2)C1=S (stereo partly drawn)	–	–	–	–	·	–
C[C@H]1CN([C@@H](C)CO)C(=O)c2cc(NC(=O)NC3CCCCC3)ccc2O[C@@H]1CN(C)C(=O)Nc1ccc(C(F)(F)F)cc1	·	·	·	·	·	–
C=CCOc1ccc(C[C@H](N)C(=O)NC[C@H]2O[C@@H](n3cnc4c(N)ncnc43)[C@H](O)[C@@H]2O)cc1	–	–	–	–	·	·
CCC(=O)N1CC(=O)N2[C@H](CO)[C@@H](c3ccc(-c4cccnc4)cc3)[C@H]2C1	·	·	·	·	·	–
CC(C)(C)OC(=O)N1CCCC1C(=O)NCCc1ccccc1 (stereo not drawn)	–	–	·	79	–	·
CCc1c(C)[nH]n(-c2nc(-c3ccccc3)cs2)c1=O	–	–	–	–	–	–
COc1ccc(-c2cc3nc(-c4ccccc4)cc(N4CCCC(O)C4)n3n2)cc1 (stereo not drawn)	62	–	–	–	–	–
CC(C)(C)c1ccc(Cn2c(=N)n(CC(O)c3ccco3)c3ccccc32)cc1 (stereo not drawn)	–	–	53.9	69.5	–	·
CC(=O)Nc1cccc(C(=O)/C=C/c2ccc(C)cc2)c1	–	–	–	71	–	·
CCOc1ccc(NC(=O)Nc2ccc3nsnc3c2)cc1	–	–	–	–	–	–
Cc1ccc(C(=O)N2CCSCC2)cc1	–	–	–	–	16.5	–
Cc1ccsc1/C=N/NC(=O)Cc1ccc(Cl)cc1	–	–	–	90	–	–
CC(C)NC(=O)Nc1ccc2c(c1)C(=O)N([C@@H](C)CO)C[C@H](C)[C@@H](CN(C)C(=O)Nc1cccc3ccccc13)O2	·	·	·	·	·	–
C(=N\Nc1nc2ccccc2[nH]1)/c1ccc2ncccc2c1	–	–	–	–	–	–
COCCNC(=O)CSC1=N/C(=C/c2ccc(Cl)c(Cl)c2)C(=O)N1c1ccccc1F	–	–	–	56.6	–	–
SMILES	EBV LMP1 NFkB	aDG glyco act	TROY NFkB inh	TWEAK Fn14 block	HSP90 refold inh	LGR2 antag
Cc1cc(N2CCCC2=O)cc(C)c1S(=O)(=O)Nc1c(C)nn(C)c1C	49	–	–	–	–	–
Cc1ccc(S(=O)(=O)NCCn2nc(C)cc2C)cc1	–	–	–	91	–	–
S=C(NCCN1CCOCC1)N/N=C/c1cccs1	–	–	–	–	–	–
O=C(O)c1cccc(S(=O)(=O)Nc2ccc(OCc3ccccc3)cc2)c1	–	–	–	–	–	–
COc1ccc(S(=O)(=O)Nc2ccc3c(c2)CC(=O)N([C@@H](C)CO)C[C@@H](C)[C@H](CN(C)C(=O)Nc2cccc4ccccc24)O3)cc1	·	·	·	·	·	–
COc1ccccc1N(C(=O)CCl)c1cn(C(C)=O)c2ccccc12	–	–	–	73	–	–
Cc1c(C(=O)NCc2ccc(Cl)c(Cl)c2)sc(=O)n1Cc1ccc(S(C)(=O)=O)cc1	·	–	–	52.9	·	–
C=CCn1c(O)c(N=NC(=S)Nc2ccccc2F)c2cc(S(=O)(=O)N3CCOCC3)ccc21	52	–	–	–	–	–
CO[C@@H]1CN(C)C(=O)c2cc(NC(=O)c3nc4ccccc4s3)ccc2OC[C@@H](C)N(Cc2cccnc2)C[C@@H]1C	·	·	·	·	·	–
COC(=O)c1cccc2c1-c1ccccc1/C2=N/O	43.8	–	56.1	82.9	–	·
OCc1ccc(-c2nn(Cc3ccccc3)c3ccccc23)o1	93	–	–	–	·	–
O=C(NCCc1ccncc1)[C@@H]1[C@@H](CO)[C@@H]2Cn3c(ccc(-c4ccc(F)cc4)c3=O)[C@H]1N2	·	·	·	·	·	–
COc1ccc(NC(=O)N(C)C[C@@H]2Oc3c(NC(=O)Nc4ccc(F)cc4)cccc3C(=O)N([C@@H](C)CO)C[C@H]2C)cc1	·	·	·	·	·	–
COC(=O)c1c(C)[nH]c(C(=O)/C=C/c2ccccc2Cl)c1C	–	–	–	90	–	–
O=C(Nc1ccccc1)N1CCCCN2[C@@H](CO)[C@@H](c3ccc(Br)cc3)[C@@H]2C1	·	·	·	·	·	–
COc1ccc(/C=C2\SC(=N)N(c3nccs3)C2=O)cc1OC	–	–	–	–	–	–
COc1cccc(N2CCN(C(C)C(=O)NC34CC5CC(CC(C5)C3)C4)CC2)c1 (stereo not drawn)	–	–	–	90	–	–
Cc1c(C(=O)O)nn(-c2cccc(C(F)(F)F)c2)c(=O)c1C#N	–	–	–	–	–	–
CCOc1cc(CNc2ccc(N3CCCC3)cc2)cc(Cl)c1OC	–	–	–	59	–	·
CCCCNc1c(-c2ccc(OC)c(Sc3ccc(OC)cc3)c2)nc2ccccn12	–	–	–	57	·	–
O=C1CNC[C@@H]2[C@@H](c3ccc(-c4ccccc4F)cc3)[C@@H](CO)N12	·	·	·	·	·	–
O=c1nc(/C=C/c2ccc(O)c(O)c2)oc2ccccc12	–	–	–	–	–	·
CNC[C@H]1Oc2ncc(-c3ccccc3F)cc2C(=O)N([C@@H](C)CO)C[C@H]1C	·	·	·	·	·	–
COc1ccc(C(=O)/C(C#N)=N/Nc2ccc([N+](=O)[O-])cc2)cc1	–	–	63	59	–	–
O=[N+]([O-])c1c(NCCCO)cc(Sc2ccc(Cl)cc2)c2nonc12	47.6	–	79.3	–	–	–
CCCNC(=O)N(C)C[C@H]1Oc2ncc(-c3ccccc3)cc2C(=O)N([C@@H](C)CO)C[C@@H]1C	·	·	·	·	·	–
CC(C)n1cnc2c(Nc3cccc(F)c3)nc(NCCO)nc21	–	–	–	–	·	–
NC(=O)c1ccc(-n2c(CCC(=O)O)ccc2-c2cccs2)cc1	–	–	–	–	–	–
O=C1c2ccccc2C(=O)C1c1ccnc2ccccc12	–	–	–	100	–	·
COc1ccc(C(=O)c2[nH]c(N)c(C(=O)NCCc3c[nH]c4ccccc34)c2-c2c(F)cccc2Cl)cc1	·	–	–	54.5	·	–
